Where “and” joins values, the source holds several entries; their conditions need not be identical. Equal entries are not always repeated. Inconclusive results are not listed. Calls of active or inactive are those of the source. Unless noted, calls follow the shape of the dose curve; as a rule, active = well fitted curve in the direction sought with a large enough effect; inconclusive = small, poorly fitted or top-dose-only effect, or another doubt; inactive = no such curve, though single readings can be large; an effect the other way counts as inactive or inconclusive.
Experiments:
[1] = target: Single-stranded DNA cytosine deaminase (Homo sapiens) (UniProt Q9GZX7); experiment: Validation qHTS assay for inhibitors of Activation Induced Cytidine Deaminase (AID): AID signal (AID 1347429); also: potency is read from the fitted curve at half-maximal effect
Procedure, shortened: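 AID+UDG coupled FRET deamination; cpds up to 114 uM final; DJC20/DJC23 substrate, 4 hr RT; NaOH stop, 30 min RT; read Ex 540/Em 590.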

[2] = Primary qHTS for small molecule stabilizers of the endoplasmic reticulum resident proteome: Secreted ER Calcium Modulated Protein (SERCaMP) assay (AID 1508630); also: potency is read from the fitted curve at half-maximal effect
Procedure, shortened: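 The SH-SY5Y reporter protocol was run at 3 concentrations up to 38.3 uM (primary) or 11 concentrations (follow-up): 16 h compound, 100 nM thapsigargin for 4 h, then extracellular luciferase luminescence.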

[3] = target: Papain (Carica papaya) (UniProt P00784); experiment: Primary qHTS assay for inhibitors of the protease papain (AID 1645873);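 also: papain turnover of Z-FR-AMC read as the AMC fluorescence gain over 10 min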; also: potency is read from the fitted curve at half-maximal effect
[4] = Primary qHTS for inhibitors of La Crosse Virus (LACV) - induced cell death in SH-SY5Y cells (AID 1508616); also: potency is read from the fitted curve at half-maximal effect
Procedure, shortened: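 Cytopathicity rescue screen: compounds pinned onto SH-SY5Y cells, which are then infected with LACV (MOI 0.01) and held 6 days at 37C. Percent activity is scaled between infected DMSO control and uninfected DMSO control.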

[5] = target: Calcium and integrin-binding protein 1 (Homo sapiens) (UniProt Q99828); experiment: Primary qHTS for Identification of Calcium Integrin Binding Protein 1 (CIB1) Competitor (AID 1508620);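 also: GST tagged CIB1 binding a fluorescein labelled alphaIIb integrin peptide tracer; top concentration of the series differs between compounds; % is scaled to controls: 0 for no effect and ±100 for the full control effect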
Procedure, shortened: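 Fluorescence polarization competition: CIB1-GST (1 uM final) preincubated with compound 15 min at room temperature, then FITC-labeled alphaIIb peptide (100 nM final) added for another 15 min. Polarization read at Ex 480/Em 540.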

[6] = Counterscreen qHTS for small molecule stabilizers of the endoplasmic reticulum resident proteome: GLuc-NoTag assay (AID 1508627); also: potency is read from the fitted curve at half-maximal effect
Procedure, shortened: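 Secreted GLuc lacking the SERCaMP modification is measured in SH-SY5Y cells exposed to compound for 19 h and then to thapsigargin (100 nM, 4 h) to deplete ER calcium; hits retested at 11 concentrations, up to 76.6 uM.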

[7] = Confirmatory qHTS for small molecule stabilizers of the endoplasmic reticulum resident proteome: Secreted ER Calcium Modulated Protein (SERCaMP) assay (AID 1508628); also: series mostly up to about 76 µM; % is scaled to controls: 0 for no effect and ±100 for the full control effect; nearly all actives have a fitted effect of over 40% in size
Procedure, shortened: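 GLuc-SERCaMP-expressing SH-SY5Y cells, pretreated 16 h with compound, are challenged with thapsigargin to empty ER calcium stores; after 4 h, coelenterazine is added directly to the medium and luminescence is imaged.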

[8] = Cell Viability qHTS for small molecule stabilizers of the endoplasmic reticulum resident proteome (AID 1508629); conditions: cell viability counter-screen, 100 nM thapsigargin for final 4 h;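 also: human SH-SY5Y neuroblastoma cells carrying the GLuc-SERCaMP reporter; compound exposure about 46 h in total before the viability read; % is scaled to controls: 0 for no effect and ±100 for the full control effect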
[9] = A High-Content qHTS Against Drug Library for the Identification of Small Molecules that Inhibit DYT1 Early Onset Primary Dystonia-Associated Cell Pathology (AID 1645839; calls by dose curve; also: series mostly up to about 46 µM)
Procedure, shortened: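 Induced EGFP-delE TorsinA cells are imaged after 48 h of compound treatment. Punctate fusion-protein distribution gives the %pathology value, while nuclei counts flag toxicity. Wild-type EGFP-hTOR1A cells define the normal pattern.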

[10] = target: Cytochrome P450 2D6 (Homo sapiens) (UniProt P10635); experiment: Cytochrome P450 family 2 subfamily D member 6 (CYP2D6) small molecule antagonists: luciferase biochemical (cell-free) qHTS assay (AID 1645840; active = well fitted curve in the direction sought with a large enough effect in the repeat runs; an effect the other way counts as inactive or inconclusive; also: nearly all actives have a fitted effect of over 55% in size; also: potency is read from the fitted curve at half-maximal effect)
Procedure, shortened: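 P450-Glo CYP2D6 system: proluciferin substrate converted by enzyme to luciferin, read by luminescence proportional to activity. Enzyme-substrate mix with compound 10 min at room temperature, then NADPH regeneration 1 h before detection reagent.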

[11] = target: Cytochrome P450 2C9 (Homo sapiens) (UniProt P11712); experiment: Cytochrome P450 family 2 subfamily C member 9 (CYP2C9) small molecule antagonists: luciferase biochemical (cell-free) qHTS assay (AID 1645842; active = well fitted curve in the direction sought with a large enough effect in the repeat runs; an effect the other way counts as inactive or inconclusive; also: nearly all actives have a fitted effect of over 55% in size; also: potency is read from the fitted curve at half-maximal effect)
Procedure, shortened: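 P450-Glo CYP2C9 system: proluciferin substrate with enzyme in mix containing 0.4% BSA, 10 min at room temperature, then NADPH regeneration solution added and incubated 1 h at 37C. Detection reagent stopped reaction; luminescence read after 20 min as RLU.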

[12] = Primary qHTS for inhibitors of nuclear receptor binding SET domain protein 2 (NSD2) in an isogenic RCH-ACV NSD2 p.E1099K mutant (9B) (AID 1645876); also: nearly all actives have a fitted effect of over 70% in size; also: potency is read from the fitted curve at half-maximal effect
[13] = Primary qHTS for inhibitors of nuclear receptor binding SET domain protein 2 (NSD2) in an RCH-ACV wild type WT cells (2C) (AID 1645877); also: nearly all actives have a fitted effect of over 70% in size; also: potency is read from the fitted curve at half-maximal effect
[14] = target: Calcium and integrin-binding protein 1 (Homo sapiens) (UniProt Q99828); experiment: Validation qHTS for Identification of Calcium Integrin Binding protein 1 (CIB1) Competitor (AID 1508618); also: % is scaled to controls: 0 for no effect and ±100 for the full control effect
Procedure, shortened: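 CIB1-GST (1 uM final) incubated 15 min at room temperature with compounds (up to 114 uM), then FITC-labelled alphaIIb peptide (100 nM) added. FP read (Ex 480/Em 540) after 15 min, pH 7.4 buffer containing 5 mM CaCl2.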

[15] = target: Rap guanine nucleotide exchange factor 3 (Homo sapiens) (UniProt O95398); experiment: Confirmatory qHTS for agonist of cAMP-regulated guanine nucleotide exchange factor 3 (EPAC1) (AID 1645881);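 also: EPAC1 catalysed release of BODIPY-GDP from Rap1B seen as fluorescence loss; 100% = effect of cAMP agonist control; nearly all actives have a fitted effect of over 75% in size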
[16] = target: Rap guanine nucleotide exchange factor 4 (Homo sapiens) (UniProt Q8WZA2); experiment: Confirmatory qHTS for agonist of cAMP-regulated guanine nucleotide exchange factor 4 (EPAC2) (AID 1645884);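 also: nucleotide exchange releases bodipy-GDP from Rap1 and this lowers its fluorescence; % is scaled to controls: 0 for no effect and ±100 for the full control effect; nearly all actives have a fitted effect of over 65% in size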
[17] = target: Calcium and integrin-binding protein 1 (Homo sapiens) (UniProt Q99828); experiment: Confirmatory qHTS for Identification of Calcium Integrin Binding Protein 1 (CIB1) Competitor (AID 1508617); conditions: CIB1 binding competition assay, biochemical qHTS; also: potency is read from the fitted curve at half-maximal effect; nearly all actives have a fitted effect of over 65% in size
Procedure, shortened: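 Compounds at up to 114 uM final met 1 uM GST-tagged CIB1 for 15 min at room temperature (HEPES pH 7.4, 5 mM CaCl2). FITC-labelled alphaIIb peptide, 100 nM, added; polarization read after 15 min more.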

[18] = target: Rap guanine nucleotide exchange factor 3 (Homo sapiens) (UniProt O95398); experiment: Confirmatory qHTS for antagonist of cAMP-regulated guanine nucleotide exchange factor 3 (EPAC1) (AID 1645880); also: potency is read from the fitted curve at half-maximal effect; nearly all actives have a fitted effect of over 55% in size
Procedure, shortened: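 Released BODIPY-GDP fluoresces less than Rap1-bound BODIPY-GDP; the signal is followed at 480/540 nm at 5-min intervals over 30 min, after 5 min at room temperature. Reactions contain 100 nM EPAC1, 250 nM RAP1B-BODIPY-GDP and 50 uM GDP; results are normalized to ATA and DMSO.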

[19] = target: Cytochrome P450 3A4 (Homo sapiens) (UniProt P08684); experiment: Cytochrome P450 family 3 subfamily A member 4 (CYP3A4) small molecule antagonists: luciferase qHTS assay (AID 1645841; active = well fitted curve in the direction sought with a large enough effect in the repeat runs; an effect the other way counts as inactive or inconclusive; also: nearly all actives have a fitted effect of over 45% in size)
Procedure, shortened: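 P450-Glo CYP3A4 enzyme with proluciferin substrate was preincubated with DMSO-dissolved compounds for 10 min at room temperature. NADPH regeneration solution started a 1 h reaction. Detection reagent stopped it, and luminescence was read after 20 min.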

Rap guanine nucleotide exchange factor 3 (Homo sapiens), sequence (O95398 whole entry, looked up): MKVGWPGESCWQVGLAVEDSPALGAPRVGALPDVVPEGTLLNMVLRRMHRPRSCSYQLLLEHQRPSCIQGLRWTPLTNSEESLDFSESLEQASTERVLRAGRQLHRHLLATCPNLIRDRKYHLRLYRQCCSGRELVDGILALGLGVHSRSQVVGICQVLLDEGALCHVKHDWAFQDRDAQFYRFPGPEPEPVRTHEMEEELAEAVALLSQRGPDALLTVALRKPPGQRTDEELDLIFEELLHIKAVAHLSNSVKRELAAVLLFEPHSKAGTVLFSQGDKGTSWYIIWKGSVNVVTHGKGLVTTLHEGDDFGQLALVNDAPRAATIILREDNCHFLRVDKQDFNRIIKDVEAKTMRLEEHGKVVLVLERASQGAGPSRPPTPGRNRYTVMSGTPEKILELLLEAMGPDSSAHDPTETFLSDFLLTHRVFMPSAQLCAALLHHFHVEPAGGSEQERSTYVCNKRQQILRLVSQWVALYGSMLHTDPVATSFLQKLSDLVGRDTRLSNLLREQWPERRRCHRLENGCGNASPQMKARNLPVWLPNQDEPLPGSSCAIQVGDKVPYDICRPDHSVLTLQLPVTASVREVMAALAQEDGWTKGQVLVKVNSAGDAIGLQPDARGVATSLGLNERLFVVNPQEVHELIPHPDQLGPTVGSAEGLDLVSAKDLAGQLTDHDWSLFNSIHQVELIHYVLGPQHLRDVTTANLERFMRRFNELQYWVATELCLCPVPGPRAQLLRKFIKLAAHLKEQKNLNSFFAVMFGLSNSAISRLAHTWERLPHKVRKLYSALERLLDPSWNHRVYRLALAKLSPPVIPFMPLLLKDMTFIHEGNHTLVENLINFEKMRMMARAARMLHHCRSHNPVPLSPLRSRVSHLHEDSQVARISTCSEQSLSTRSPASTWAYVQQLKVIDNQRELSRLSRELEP
Papain (Carica papaya), sequence (P00784 whole entry, looked up): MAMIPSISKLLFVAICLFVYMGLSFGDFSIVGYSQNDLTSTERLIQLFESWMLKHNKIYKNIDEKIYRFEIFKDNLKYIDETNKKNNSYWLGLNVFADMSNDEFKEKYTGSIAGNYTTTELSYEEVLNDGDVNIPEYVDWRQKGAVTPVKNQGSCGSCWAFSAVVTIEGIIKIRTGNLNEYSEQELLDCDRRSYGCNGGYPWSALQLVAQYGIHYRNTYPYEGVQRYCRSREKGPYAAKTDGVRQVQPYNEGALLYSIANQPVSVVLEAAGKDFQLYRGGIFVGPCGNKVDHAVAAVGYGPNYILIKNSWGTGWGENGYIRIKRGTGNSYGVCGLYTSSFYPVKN
Rap guanine nucleotide exchange factor 4 (Homo sapiens), sequence (Q8WZA2 whole entry, looked up): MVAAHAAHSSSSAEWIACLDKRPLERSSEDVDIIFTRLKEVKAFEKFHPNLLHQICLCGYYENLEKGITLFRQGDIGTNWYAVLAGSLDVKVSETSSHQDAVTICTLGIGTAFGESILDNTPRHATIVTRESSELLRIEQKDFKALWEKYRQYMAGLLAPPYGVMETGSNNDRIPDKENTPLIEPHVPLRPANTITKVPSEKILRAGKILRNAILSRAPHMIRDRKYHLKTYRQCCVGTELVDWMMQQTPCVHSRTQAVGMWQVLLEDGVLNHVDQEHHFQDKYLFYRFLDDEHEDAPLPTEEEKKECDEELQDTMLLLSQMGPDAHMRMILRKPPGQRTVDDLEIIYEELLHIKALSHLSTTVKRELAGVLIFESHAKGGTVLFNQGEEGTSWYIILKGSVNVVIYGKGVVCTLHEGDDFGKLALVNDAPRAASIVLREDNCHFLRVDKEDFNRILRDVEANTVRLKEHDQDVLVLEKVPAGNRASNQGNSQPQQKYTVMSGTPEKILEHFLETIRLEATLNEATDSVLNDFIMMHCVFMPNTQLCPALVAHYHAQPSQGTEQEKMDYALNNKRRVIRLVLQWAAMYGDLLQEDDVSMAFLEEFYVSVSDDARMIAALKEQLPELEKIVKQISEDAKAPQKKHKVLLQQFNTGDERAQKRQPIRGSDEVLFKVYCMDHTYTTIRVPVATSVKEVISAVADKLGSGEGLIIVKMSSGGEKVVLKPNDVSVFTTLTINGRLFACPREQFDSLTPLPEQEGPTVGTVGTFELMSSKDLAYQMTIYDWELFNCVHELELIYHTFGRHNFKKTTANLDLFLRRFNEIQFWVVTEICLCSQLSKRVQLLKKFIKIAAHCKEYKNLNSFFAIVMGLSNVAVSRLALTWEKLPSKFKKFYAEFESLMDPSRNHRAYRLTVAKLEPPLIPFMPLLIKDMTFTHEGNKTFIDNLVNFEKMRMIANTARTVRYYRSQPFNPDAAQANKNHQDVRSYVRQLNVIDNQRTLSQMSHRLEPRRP
Cytochrome P450 2D6 (Homo sapiens), sequence (P10635 whole entry, looked up): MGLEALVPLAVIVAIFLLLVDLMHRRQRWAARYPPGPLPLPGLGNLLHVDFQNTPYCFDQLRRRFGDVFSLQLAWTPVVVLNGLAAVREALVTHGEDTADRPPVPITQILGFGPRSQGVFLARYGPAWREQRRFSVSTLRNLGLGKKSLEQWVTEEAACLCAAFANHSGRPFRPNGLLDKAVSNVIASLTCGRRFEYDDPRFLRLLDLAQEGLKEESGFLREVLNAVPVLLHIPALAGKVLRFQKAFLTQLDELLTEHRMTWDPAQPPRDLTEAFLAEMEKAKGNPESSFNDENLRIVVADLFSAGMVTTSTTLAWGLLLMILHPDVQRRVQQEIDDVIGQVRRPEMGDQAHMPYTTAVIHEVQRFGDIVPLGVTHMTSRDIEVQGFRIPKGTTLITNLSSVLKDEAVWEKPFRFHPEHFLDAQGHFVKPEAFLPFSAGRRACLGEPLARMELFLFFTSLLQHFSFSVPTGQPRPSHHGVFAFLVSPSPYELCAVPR
Calcium and integrin-binding protein 1 (Homo sapiens), sequence (Q99828 whole entry, looked up): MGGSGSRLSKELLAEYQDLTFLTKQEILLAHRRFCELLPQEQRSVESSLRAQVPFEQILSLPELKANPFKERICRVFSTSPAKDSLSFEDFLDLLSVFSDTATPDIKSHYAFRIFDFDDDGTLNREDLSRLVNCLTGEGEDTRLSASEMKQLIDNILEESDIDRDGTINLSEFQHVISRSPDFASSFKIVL
Single-stranded DNA cytosine deaminase (Homo sapiens), sequence (Q9GZX7 whole entry, looked up): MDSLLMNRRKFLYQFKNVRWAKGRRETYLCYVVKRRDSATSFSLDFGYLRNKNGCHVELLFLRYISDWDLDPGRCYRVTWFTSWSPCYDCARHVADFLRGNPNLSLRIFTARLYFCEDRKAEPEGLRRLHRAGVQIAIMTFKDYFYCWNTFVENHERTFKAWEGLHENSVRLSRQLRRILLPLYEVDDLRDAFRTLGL
Cytochrome P450 2C9 (Homo sapiens), sequence (P11712 whole entry, looked up): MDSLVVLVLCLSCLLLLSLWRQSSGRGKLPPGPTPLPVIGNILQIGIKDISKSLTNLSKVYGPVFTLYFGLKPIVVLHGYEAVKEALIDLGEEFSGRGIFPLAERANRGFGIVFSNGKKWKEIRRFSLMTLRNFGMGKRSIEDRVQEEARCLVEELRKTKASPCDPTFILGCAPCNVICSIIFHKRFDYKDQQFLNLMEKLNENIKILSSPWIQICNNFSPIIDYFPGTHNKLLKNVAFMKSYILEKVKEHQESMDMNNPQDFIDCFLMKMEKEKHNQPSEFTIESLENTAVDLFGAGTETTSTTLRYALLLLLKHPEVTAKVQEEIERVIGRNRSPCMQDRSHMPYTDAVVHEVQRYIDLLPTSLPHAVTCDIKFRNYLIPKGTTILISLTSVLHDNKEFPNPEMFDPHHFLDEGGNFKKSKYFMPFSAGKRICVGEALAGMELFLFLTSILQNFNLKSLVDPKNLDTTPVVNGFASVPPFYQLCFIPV
Cytochrome P450 3A4 (Homo sapiens), sequence (P08684 whole entry, looked up): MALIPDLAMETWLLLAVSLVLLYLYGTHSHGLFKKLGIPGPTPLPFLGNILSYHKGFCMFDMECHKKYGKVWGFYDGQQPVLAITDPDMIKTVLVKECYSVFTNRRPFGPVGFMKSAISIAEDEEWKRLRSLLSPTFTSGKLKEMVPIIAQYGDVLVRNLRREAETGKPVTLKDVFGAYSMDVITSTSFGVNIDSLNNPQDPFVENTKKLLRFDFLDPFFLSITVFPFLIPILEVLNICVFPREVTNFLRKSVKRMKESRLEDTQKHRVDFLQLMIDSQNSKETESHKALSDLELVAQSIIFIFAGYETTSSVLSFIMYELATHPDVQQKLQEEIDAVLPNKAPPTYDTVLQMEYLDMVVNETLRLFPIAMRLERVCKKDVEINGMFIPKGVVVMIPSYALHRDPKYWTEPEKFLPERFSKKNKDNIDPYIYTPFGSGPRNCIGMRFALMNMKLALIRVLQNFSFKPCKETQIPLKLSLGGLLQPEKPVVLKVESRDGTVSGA

NCCCCC(=O)O
inactive: Potency [1] | Potency [2] | Potency [3]

Cn1c(=O)c2[nH]c(-c3ccccc3)nc2n(C)c1=O
inactive: Potency [1] | Potency [2] | Potency [3]

O=C(O)Cc1ccc2c(c1)C(=O)c1ccccc1CO2
inactive: Potency [4] | Potency [5] | Potency [6] | Potency [7] | max response [8] 16.2% | Potency [9] | Potency [10] | Potency [11] | Potency [12] | Potency [13]

Nc1nc(Cl)nc2c1ncn2[C@@H]1O[C@H](COP(=O)(O)OP(=O)(O)OP(=O)(O)O)[C@@H](O)[C@H]1O
inactive: Potency [1] | Potency [2] | Potency [3]

COc1cc(NC(C)CCCN)c2ncccc2c1 (stereo not drawn)
active: Potency [6] 44.7 µM | Potency [12] 6.68 µM | Potency [13] 5.31 µM
inactive: Potency [4] | Potency [5] | Potency [7]

CCCOC(=O)c1ccc(O)cc1
inactive: Potency [4] | Potency [5]

CN1CC(=O)N/C1=N/C(=O)Nc1cccc(Cl)c1
inactive: Potency [4] | outcome [14] | Potency [5] | Potency [2] | Potency [9] | Potency [11] | Potency [3] | Potency [12] | Potency [13]

O=C1/C(=C/c2ccsc2)CC/C1=C\c1cccs1
inactive: Potency [4] | outcome [14] | Potency [2]

O=C(O)/C=C/C(O)c1ccc(Cl)cc1 (stereo not drawn)
inactive: Potency [1] | Potency [2]

CC(=O)SCC[N+](C)(C)C
inactive: Potency [4] | outcome [14] | Potency [2] | Potency [3]

CCCC1(C)C(C#N)(C#N)C1(C#N)C#N
inactive: Potency [1] | Potency [2]

O=C(O)CC1CC(c2ccccc2)=NO1 (stereo not drawn)
inactive: Potency [1] | Potency [5] | Potency [2] | Potency [12] | Potency [13]

O=C1O/C(=C/Br)CCC1c1cccc2ccccc12 (stereo not drawn)
inactive: Potency [1] | Potency [2] | Potency [15] | Potency [16]

COc1cc(OC)c(/C=C2/C(=O)Nc3ccccc32)c(OC)c1
inactive: outcome [14] | Potency [2]
active: Potency [4] 0.891 µM

Cc1cc2c(cc1Cl)N(C(=O)Nc1ccc(Oc3cccnc3C)nc1)CC2
inactive: Potency [4] | outcome [14] | Potency [3]

CCCCCCCCCCCCCCCCCC(=O)NCC(COP(=O)([O-])OCC[N+](C)(C)C)OCC (stereo not drawn)
inactive: Potency [1] | Potency [2]

O=C(O)CC1CCCc2ccccc2C1O (stereo not drawn)
inactive: Potency [4] | outcome [14] | Potency [2] | Potency [3]

CC(C)(C)c1ccc(S(=O)(=O)/C=C/C#N)cc1
inactive: Potency [1] | Potency [2] | Potency [3]

O=C(Nc1cccc(C(=O)Nc2ccc(S(=O)(=O)O)c3cc(S(=O)(=O)O)cc(S(=O)(=O)O)c23)c1)Nc1cccc(C(=O)Nc2ccc(S(=O)(=O)O)c3cc(S(=O)(=O)O)cc(S(=O)(=O)O)c23)c1
inactive: Potency [1] | Potency [2]
active: Potency [3] 3.16 µM

O=C(O)[C@@H]1C[C@H](C(=O)O)N1
inactive: Potency [1] | Potency [2]

Nc1ccc(O)c([N+](=O)[O-])c1
inactive: Potency [4] | Potency [9]
active: Potency [17] 50.1 µM | Potency [10] 32.9 µM | Potency [11] 21.8 µM

N#C/C(=C\c1ccc(O)c(O)c1)C(=O)NCc1ccccc1
inactive: Potency [1]
active: Potency [12] 9.2 µM and 13.2 µM | Potency [13] 9.2 µM and 11.8 µM

CCCCC/C=C\CC(O)/C=C/c1cccc(CC(O)CCCCO)n1 (stereo not drawn)
inactive: Potency [1] | Potency [2]

Nc1ncnc2c1ncn2[C@@H]1O[C@H](COP(=O)(O)OP(=O)(O)OP(=O)(O)OP(=O)(O)OC[C@@H]2O[C@H](n3cnc4c(N)ncnc43)[C@@H](O)[C@H]2O)[C@@H](O)[C@H]1O
inactive: Potency [4] | outcome [14] | Potency [2] | Potency [3]

C[N+]1(C)CCC(OC(=O)C(c2ccccc2)c2ccccc2)CC1
inactive: Potency [1] | Potency [2] | Potency [3]

CCCCN1CCC(n2c(=O)[nH]c3ccccc32)CC1
inactive: Potency [1] | Potency [2]

N#C/C(=C\c1ccc(O)c(O)c1)C(=O)NCCCc1ccccc1
inactive: Potency [1] | Potency [15] | Potency [16]
active: Potency [12] 14.6 µM | Potency [13] 16.4 µM | Potency [18] 15.7 µM

O=C1C(SCCO)=C(SCCO)C(=O)c2ccccc21
active: Potency [1] 10 µM | Potency [2] 25.1 µM
inactive: Potency [3] | Potency [15] | Potency [16]

COc1ccccc1N1CCN(CCN(C(=O)c2ccc(I)cc2)c2ccccn2)CC1
inactive: Potency [4]

N=C(N)N
inactive: Potency [4] | Potency [5] | Potency [9] | Potency [10] | outcome [19] | Potency [11] | Potency [12] | Potency [13]

CC(C)OC(=O)c1cc(C(=O)OC(C)C)cc([N+](=O)[O-])c1
active: Potency [10] 3.73 µM | Potency [11] 0.748 µM
inactive: Potency [4] | Potency [5] | Potency [6] | Potency [9] | Potency [12] | Potency [13]

COC(=O)C1=C(C)NC(C)=C(C(=O)OCC(C)=O)C1c1ccccc1[N+](=O)[O-] (stereo not drawn)
inactive: Potency [4] | Potency [5] | Potency [2] | Potency [9]
active: Potency [11] 8.71 µM | Potency [12] 11.9 µM | Potency [13] 11.9 µM

NCCO
inactive: Potency [4] | Potency [5] | Potency [6] | Potency [9] | Potency [10] | Potency [11] | Potency [12]

C[N+]1(C)[C@@H]2CC(OC(=O)[C@H](CO)c3ccccc3)C[C@H]1[C@@H]1O[C@@H]12 (stereo partly drawn)
inactive: Potency [4] | Potency [5] | Potency [2] | Potency [9] | Potency [10] | Potency [12] | Potency [13]

CCOc1ccc2nc(S(N)(=O)=O)sc2c1
inactive: Potency [4] | Potency [5] | Potency [2] | Potency [9] | Potency [10]

C#CC1(O)CC[C@H]2[C@@H]3CCC4=CCCC[C@@H]4[C@H]3CC[C@@]21C (stereo partly drawn)
inactive: Potency [4] | Potency [5] | Potency [2]
active: Potency [11] 1.74 µM
